Data as given in the supplement of paper PMC11732987, “Enantioselective OTUD7B fragment discovery through chemoproteomics screening and high-throughput optimisation” (Communications Chemistry, 2025).

Key:
Assay in all cases: log2 ratio of Biotin-Ahx-Ub-VS probe labelling (compound/DMSO); higher = less target engagement, active = hit call of the paper (q ≤ 0.05, log2 ratio ≤ -1)
Details in all cases: treatment time: 3 h
[1] = compound: CCC1N(CCc2sccc12)C(=O)CCl
In short: (§1)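 HEK293T lysate (495 µg per sample, in Tris/CHAPS/IGEPAL buffer with protease inhibitors) was treated in triplicate with compound at 50 or 200 µM or with DMSO for 3 h. It was then treated with Biotin-Ahx-Ub-VS (0.5 µM final) for 1 h. Labelled DUBs were NeutrAvidin-enriched, digested with LysC and trypsin, and run by diaPASEF LC-MS/MS. Median-normalised label-free quantities gave average log2 ratios compound/DMSO by unpaired t-test, using proteins with ≥2 unique peptides.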

[2] = compound: CN1c2ccccc2C(CS1(=O)=O)NC(=O)CCl
In short: as §1

[3] = compound: Cl.ClCC(=O)N1CCc2ncncc2C1
In short: as §1

[4] = compound: Cl.Cn1ncc2C(CCCc12)NC(=O)CCl
In short: as §1

[5] = compound: ClCC(=O)NC1CCOc2ccccc12
In short: as §1

[6] = compound: ClCC(=O)NC1CCCc2ccccc12
In short: (§2)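 The values are mean compound-versus-vehicle ratios derived by unpaired t-test. For 3 h, triplicate HEK293T lysate samples (495 µg each) were treated with compound at a series of concentrations or with vehicle, after which Biotin-Ahx-Ub-VS was added to 0.5 µM final for 1 h. Labelled deubiquitinases were enriched with NeutrAvidin, digested with LysC and trypsin, and analysed by diaPASEF LC-MS/MS. Ratios are log2 values from global-median-normalised Spectronaut label-free quantities, using proteins with two or more unique peptides.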

[7] = compound: ClCC(=O)N[C@@H]1CCCc2ccccc12
In short: as §2

[8] = compound: ClCC(=O)N[C@H]1CCCc2ccccc12
In short: as §2

[9] = compound: CCC1N(CCc2cc(OC)c(Cl)cc12)C(=O)CCl
In short: as §1

[10] = compound: CCCC1N(CCc2cc(OC)c(OC)cc12)C(=O)CCl
In short: as §1

[11] = compound: CN(Cc1cccc(Br)c1)C(=O)CCl
In short: as §1

[12] = compound: CN(Cc1cccc(OCc2ccccc2C)c1)C(=O)CCl
In short: as §1

[13] = compound: CN(Cc1ccccc1)C(=O)CCl
In short: as §1

[14] = compound: COc1ccc(CN(C)C(=O)CCl)cc1
In short: as §1

[15] = compound: COc1cccc(CN(CCCc2ccccc2)C(=O)CCl)c1
In short: as §1

[16] = compound: ClCC(=O)N1CCc2cc(Cl)c(Cl)cc2C1
In short: as §1

[17] = compound: ClCC(=O)N1CCc2nc(ncc2C1)-c1ccccc1
In short: as §1

[18] = compound: ClCC(=O)N1CCc2nocc2C1
In short: as §1

[19] = compound: ClCC(=O)N1CCc2scc(Br)c2C1
In short: as §1

[20] = compound: ClCC(=O)NC(C1CCCC1)c1cccs1
In short: as §1

Measured: log2 ratio of Biotin-Ahx-Ub-VS probe labelling

UniProt Q8TE49
Sequence of UniProt Q8TE49 (Q8TE49 whole entry): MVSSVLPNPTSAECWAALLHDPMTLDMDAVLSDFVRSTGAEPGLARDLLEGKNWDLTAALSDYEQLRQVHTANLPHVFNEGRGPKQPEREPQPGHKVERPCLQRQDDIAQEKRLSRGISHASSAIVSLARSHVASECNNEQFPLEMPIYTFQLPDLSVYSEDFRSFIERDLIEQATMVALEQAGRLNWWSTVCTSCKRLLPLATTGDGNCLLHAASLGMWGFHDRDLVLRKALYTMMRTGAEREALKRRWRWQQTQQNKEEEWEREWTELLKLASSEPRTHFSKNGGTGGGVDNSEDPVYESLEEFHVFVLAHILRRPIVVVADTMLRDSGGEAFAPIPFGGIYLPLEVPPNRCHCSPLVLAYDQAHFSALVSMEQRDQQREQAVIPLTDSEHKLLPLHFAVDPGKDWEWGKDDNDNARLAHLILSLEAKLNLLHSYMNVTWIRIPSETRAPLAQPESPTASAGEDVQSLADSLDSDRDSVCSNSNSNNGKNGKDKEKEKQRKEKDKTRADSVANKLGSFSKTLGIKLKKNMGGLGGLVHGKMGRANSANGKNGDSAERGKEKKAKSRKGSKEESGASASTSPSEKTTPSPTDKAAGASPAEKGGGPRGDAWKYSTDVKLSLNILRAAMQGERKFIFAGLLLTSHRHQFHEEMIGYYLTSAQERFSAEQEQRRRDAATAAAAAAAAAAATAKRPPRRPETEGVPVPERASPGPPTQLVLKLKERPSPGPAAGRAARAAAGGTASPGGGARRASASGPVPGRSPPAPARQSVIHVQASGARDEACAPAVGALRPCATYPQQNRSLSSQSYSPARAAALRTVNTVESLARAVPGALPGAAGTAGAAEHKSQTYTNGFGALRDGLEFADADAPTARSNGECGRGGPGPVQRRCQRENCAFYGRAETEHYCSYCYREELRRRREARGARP
inactive: [1]; compound concentration: 50uM -0.281 | [1]; compound concentration: 200uM -0.466 | [3]; compound concentration: 50uM -0.364 | [5]; compound concentration: 50uM -0.839 | [7]; compound concentration: 0.78uM -0.577 | [7]; compound concentration: 1.56uM -0.173 | [7]; compound concentration: 3.13uM -0.995 | [7]; compound concentration: 12.5uM -0.347 | [7]; compound concentration: 25uM -0.135 | [7]; compound concentration: 100uM -0.0704 | [8]; compound concentration: 0.78uM -1.04 | [8]; compound concentration: 12.5uM -0.835 | [9]; compound concentration: 50uM 0.126 | [10]; compound concentration: 50uM -0.481 | [10]; compound concentration: 200uM -1.23 | [11]; compound concentration: 50uM -0.52 | [11]; compound concentration: 200uM -0.96 | [12]; compound concentration: 50uM -0.844 | [12]; compound concentration: 200uM -1.04 | [13]; compound concentration: 50uM -0.139 | [13]; compound concentration: 200uM -0.82 | [14]; compound concentration: 50uM -0.245 | [14]; compound concentration: 200uM -0.895 | [15]; compound concentration: 50uM -0.508 | [15]; compound concentration: 200uM -0.562 | [16]; compound concentration: 50uM -0.0686 | [17]; compound concentration: 50uM -0.422 | [18]; compound concentration: 50uM -0.33 | [19]; compound concentration: 50uM -0.0558 | [20]; compound concentration: 50uM 0.0953 | [20]; compound concentration: 200uM -0.534
active: [2]; compound concentration: 50uM -1.25 | [2]; compound concentration: 200uM -2.71 | [3]; compound concentration: 200uM -1.55 | [4]; compound concentration: 50uM -2.22 | [4]; compound concentration: 200uM -2.78 | [5]; compound concentration: 200uM -1.23 | [6]; compound concentration: 0.78uM -1.71 | [6]; compound concentration: 1.56uM -1.79 | [6]; compound concentration: 3.13uM -1.77 | [6]; compound concentration: 6.25uM -1.34 | [6]; compound concentration: 12.5uM -1.27 | [6]; compound concentration: 25uM -2.03 | [6]; compound concentration: 50uM -2.39 | [6]; compound concentration: 100uM -2.75 | [6]; compound concentration: 200uM -3.99 | [7]; compound concentration: 6.25uM -1.72 | [7]; compound concentration: 50uM -1.33 | [7]; compound concentration: 200uM -1.69 | [8]; compound concentration: 1.56uM -1.6 | [8]; compound concentration: 3.13uM -1.78 | [8]; compound concentration: 6.25uM -1.41 | [8]; compound concentration: 25uM -2.19 | [8]; compound concentration: 50uM -2.93 | [8]; compound concentration: 100uM -3.39 | [8]; compound concentration: 200uM -3.55 | [9]; compound concentration: 200uM -1.15 | [16]; compound concentration: 200uM -1.89 | [17]; compound concentration: 200uM -1.52 | [18]; compound concentration: 200uM -2.04 | [19]; compound concentration: 200uM -1.81
